Results reported in the supplement of paper PMC10849652.
Of roughly 8,800 targets only a part is listed; those with a hit were picked by preference. About 0.5% of all pairs of compound and target were hits. A number with no mark means an inactive call.

compound: CCCS(=O)(=O)Nc1ccc(F)c(C(=O)c2c[nH]c3ncc(-c4ccc(Cl)cc4)cc23)c1F [vemurafenib]; test: log2 fold change, soluble protein after heating vs DMSO (PISA); higher = thermal stabilisation; K562 lysate, 10 uM; active = over 0.2 and 3.5 SD of the protein, either way, in both replicates (recomputed)
Procedure, shortened: (§1)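 Thermal stability, expressed as log-two fold change relative to solvent controls, is given from duplicates. Crude K562 extract in PBS pH 7.4 with 1 mM MgCl2, at 1 mg/mL protein, was treated with 10 μM compound for 30 min and heated in aliquots for 3 min across 48°C-58°C. After pooling, adjustment to 0.5% NP-40 at 4°C and centrifugation at 21,000xg for 90 min, supernatant protein was measured by TMTpro 16plex LC-MS/MS with channel sums equalised.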

Sequence of UniProt Q92698 (Q92698 whole entry, looked up): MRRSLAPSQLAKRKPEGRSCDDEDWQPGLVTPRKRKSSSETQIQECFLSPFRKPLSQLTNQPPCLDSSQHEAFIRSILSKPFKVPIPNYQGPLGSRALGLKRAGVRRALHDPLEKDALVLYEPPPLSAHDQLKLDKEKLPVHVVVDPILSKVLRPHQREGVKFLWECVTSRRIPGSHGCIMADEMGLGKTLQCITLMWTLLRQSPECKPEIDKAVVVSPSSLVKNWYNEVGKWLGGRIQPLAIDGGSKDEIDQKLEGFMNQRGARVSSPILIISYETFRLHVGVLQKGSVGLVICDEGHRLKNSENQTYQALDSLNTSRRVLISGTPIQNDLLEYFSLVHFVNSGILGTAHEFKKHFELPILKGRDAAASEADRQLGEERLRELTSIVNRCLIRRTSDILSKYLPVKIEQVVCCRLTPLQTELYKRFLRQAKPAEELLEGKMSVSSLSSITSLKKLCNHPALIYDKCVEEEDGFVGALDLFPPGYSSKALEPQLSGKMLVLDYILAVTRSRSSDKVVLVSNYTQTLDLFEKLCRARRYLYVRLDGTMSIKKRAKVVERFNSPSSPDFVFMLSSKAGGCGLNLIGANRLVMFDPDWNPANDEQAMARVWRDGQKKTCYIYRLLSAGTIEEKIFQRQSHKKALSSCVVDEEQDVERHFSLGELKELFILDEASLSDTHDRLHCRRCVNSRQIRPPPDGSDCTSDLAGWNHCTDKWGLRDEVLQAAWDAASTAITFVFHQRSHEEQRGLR
Sequence of UniProt Q7L0Q8 (Q7L0Q8 whole entry, looked up): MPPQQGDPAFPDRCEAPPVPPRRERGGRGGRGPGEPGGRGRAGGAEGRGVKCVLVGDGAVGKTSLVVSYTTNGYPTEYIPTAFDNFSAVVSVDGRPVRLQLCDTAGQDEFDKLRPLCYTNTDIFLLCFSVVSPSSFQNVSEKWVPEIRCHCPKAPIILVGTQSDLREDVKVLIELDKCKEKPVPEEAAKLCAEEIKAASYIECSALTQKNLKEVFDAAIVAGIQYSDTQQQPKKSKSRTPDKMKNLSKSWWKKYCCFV
Sequence of UniProt O75582 (O75582 whole entry, looked up): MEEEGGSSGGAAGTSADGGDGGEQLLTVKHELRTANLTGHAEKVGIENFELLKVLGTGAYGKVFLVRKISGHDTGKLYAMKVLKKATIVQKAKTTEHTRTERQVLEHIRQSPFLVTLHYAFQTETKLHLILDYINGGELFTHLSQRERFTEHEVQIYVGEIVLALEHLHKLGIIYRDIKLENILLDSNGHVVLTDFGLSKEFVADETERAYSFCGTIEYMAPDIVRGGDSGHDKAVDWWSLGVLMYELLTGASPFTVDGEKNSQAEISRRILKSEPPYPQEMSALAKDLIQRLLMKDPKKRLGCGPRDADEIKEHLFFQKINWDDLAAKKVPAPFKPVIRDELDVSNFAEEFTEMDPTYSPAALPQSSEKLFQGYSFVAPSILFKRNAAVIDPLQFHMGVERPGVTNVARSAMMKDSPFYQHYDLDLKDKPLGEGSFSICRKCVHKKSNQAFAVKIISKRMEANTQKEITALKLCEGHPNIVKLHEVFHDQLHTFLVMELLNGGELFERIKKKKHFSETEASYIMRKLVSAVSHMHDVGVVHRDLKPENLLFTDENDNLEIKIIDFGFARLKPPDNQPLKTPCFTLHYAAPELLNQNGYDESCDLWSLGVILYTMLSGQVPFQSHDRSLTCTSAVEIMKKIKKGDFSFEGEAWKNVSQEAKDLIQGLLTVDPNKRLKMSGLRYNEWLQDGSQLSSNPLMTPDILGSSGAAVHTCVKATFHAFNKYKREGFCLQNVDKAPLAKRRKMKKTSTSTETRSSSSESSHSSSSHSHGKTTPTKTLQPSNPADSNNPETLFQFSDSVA
Sequence of UniProt Q9UPW6 (Q9UPW6 whole entry, looked up): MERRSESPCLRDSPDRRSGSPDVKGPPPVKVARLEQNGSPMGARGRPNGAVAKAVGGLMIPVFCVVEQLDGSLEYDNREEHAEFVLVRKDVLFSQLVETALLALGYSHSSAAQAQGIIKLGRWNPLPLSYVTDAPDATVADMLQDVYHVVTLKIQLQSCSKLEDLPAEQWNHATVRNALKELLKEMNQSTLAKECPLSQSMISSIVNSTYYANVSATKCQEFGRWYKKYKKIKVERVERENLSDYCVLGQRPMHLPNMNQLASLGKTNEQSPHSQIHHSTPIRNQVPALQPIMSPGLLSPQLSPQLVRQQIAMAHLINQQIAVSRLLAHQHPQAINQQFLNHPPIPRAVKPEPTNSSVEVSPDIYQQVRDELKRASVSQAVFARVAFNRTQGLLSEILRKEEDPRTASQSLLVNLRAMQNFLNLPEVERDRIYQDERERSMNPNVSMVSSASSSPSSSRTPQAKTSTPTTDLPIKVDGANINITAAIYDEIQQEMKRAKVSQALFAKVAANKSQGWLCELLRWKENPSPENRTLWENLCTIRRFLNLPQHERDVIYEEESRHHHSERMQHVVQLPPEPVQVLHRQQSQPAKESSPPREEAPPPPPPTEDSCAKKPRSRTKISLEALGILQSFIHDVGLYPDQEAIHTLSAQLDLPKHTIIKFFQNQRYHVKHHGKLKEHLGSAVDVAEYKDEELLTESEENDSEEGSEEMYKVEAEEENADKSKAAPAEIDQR
Sequence of UniProt Q9BWG6 (Q9BWG6 whole entry, looked up): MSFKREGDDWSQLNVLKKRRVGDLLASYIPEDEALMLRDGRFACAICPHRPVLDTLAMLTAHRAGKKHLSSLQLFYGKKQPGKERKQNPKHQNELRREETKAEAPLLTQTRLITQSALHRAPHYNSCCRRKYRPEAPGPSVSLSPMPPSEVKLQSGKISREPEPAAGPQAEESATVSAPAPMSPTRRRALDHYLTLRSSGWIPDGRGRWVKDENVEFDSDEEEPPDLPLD
Sequence of UniProt O75943 (O75943 whole entry, looked up): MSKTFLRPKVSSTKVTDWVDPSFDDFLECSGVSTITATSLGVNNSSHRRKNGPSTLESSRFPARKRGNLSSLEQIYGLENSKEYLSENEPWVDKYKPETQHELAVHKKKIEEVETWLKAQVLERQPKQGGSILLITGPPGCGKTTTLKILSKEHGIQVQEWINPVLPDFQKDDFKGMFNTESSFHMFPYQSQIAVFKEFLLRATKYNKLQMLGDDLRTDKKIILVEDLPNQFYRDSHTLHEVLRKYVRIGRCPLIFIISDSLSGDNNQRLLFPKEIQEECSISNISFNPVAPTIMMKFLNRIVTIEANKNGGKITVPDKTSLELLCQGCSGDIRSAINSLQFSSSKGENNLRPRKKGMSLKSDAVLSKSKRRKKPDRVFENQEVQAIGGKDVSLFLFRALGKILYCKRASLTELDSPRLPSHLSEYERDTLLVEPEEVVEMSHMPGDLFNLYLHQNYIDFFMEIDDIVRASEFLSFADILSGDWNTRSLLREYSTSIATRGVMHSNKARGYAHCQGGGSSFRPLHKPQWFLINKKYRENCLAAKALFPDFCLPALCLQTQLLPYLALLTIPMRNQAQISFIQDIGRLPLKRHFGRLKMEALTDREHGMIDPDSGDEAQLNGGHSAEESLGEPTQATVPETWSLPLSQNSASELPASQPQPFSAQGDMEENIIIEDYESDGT
Sequence of UniProt Q8WXA3 (Q8WXA3 whole entry, looked up): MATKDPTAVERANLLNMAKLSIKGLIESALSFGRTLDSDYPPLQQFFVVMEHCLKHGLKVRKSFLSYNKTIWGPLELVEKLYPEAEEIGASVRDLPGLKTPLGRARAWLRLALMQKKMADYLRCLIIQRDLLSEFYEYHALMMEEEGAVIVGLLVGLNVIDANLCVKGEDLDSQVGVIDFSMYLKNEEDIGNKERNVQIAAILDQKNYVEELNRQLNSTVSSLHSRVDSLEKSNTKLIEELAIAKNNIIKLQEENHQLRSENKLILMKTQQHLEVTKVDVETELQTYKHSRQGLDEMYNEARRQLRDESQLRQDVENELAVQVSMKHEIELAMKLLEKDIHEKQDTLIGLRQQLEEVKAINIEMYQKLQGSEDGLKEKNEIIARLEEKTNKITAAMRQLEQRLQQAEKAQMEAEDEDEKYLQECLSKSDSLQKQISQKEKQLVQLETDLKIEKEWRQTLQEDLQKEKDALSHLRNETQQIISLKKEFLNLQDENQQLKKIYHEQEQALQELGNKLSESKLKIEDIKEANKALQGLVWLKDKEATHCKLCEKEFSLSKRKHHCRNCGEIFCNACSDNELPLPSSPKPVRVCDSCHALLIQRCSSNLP
Sequence of UniProt Q96K19 (Q96K19 whole entry, looked up): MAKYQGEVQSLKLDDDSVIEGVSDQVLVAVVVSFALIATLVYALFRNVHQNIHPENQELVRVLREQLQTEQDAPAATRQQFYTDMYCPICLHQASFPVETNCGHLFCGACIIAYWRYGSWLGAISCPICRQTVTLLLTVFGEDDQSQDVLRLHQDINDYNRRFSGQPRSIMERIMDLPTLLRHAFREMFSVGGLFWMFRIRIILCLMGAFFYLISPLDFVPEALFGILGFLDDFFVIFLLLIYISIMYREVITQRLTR
Sequence of UniProt Q8TC12 (Q8TC12 whole entry, looked up): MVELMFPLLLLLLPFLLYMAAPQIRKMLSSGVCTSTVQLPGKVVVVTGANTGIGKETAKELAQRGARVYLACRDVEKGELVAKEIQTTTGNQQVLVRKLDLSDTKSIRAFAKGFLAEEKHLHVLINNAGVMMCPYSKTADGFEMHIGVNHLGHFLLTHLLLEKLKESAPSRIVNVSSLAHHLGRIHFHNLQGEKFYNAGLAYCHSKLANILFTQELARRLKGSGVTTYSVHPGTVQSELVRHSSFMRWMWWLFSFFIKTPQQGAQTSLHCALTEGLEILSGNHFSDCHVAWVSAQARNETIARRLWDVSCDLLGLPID
Sequence of UniProt Q9Y6D0 (Q9Y6D0 whole entry, looked up): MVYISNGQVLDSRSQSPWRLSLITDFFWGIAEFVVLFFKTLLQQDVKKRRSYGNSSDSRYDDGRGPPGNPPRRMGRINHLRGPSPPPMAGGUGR
Sequence of UniProt Q96E14 (Q96E14 whole entry, looked up): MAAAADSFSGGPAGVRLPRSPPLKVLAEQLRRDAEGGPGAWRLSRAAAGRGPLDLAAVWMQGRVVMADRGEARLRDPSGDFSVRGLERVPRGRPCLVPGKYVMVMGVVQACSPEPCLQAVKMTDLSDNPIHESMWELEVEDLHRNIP

Row | Target | log2 fold change
1 | RUFY2 isoform 1 (UniProt Q8WXA3) | 0.01
2 | SATB2 (UniProt Q9UPW6) | 0.002
3 | SEMA4G isoform 2 (UniProt Q9NTN9) | 0.042
4 | QSER1, A0A3B3IRW6 | -0.042
5 | RPS6KA5 (UniProt O75582) | -0.048
6 | RHOU (UniProt Q7L0Q8) | -0.04
7 | RNF2 (UniProt Q99496) | -0.03
8 | RAD17 (UniProt O75943) | -0.091
9 | RFWD3 (UniProt Q6PCD5) | -0.073
10 | S100A6 (UniProt P06703) | 0.036
11 | SELENOK (UniProt Q9Y6D0) | -0.034
12 | RNF170 (UniProt Q96K19) | -0.08
13 | RMI2 (UniProt Q96E14) | 0.239
14 | RECQL4 (UniProt O94761) | -0.019
15 | RDH11 (UniProt Q8TC12) | 0.055

compound: CCCS(=O)(=O)Nc1ccc(F)c(C(=O)c2c[nH]c3ncc(Cl)cc23)c1F; test: as above
Procedure, shortened: as §1

Row | Target | log2 fold change
16 | RXRA (UniProt P19793) | -0.121
17 | SATB2 (UniProt Q9UPW6) | 0
18 | RNF17 (UniProt Q9BXT8) | 0.022
19 | QSER1, A0A3B3IRW6 | 0.045
20 | RPS6KA5 (UniProt O75582) | -0.073
21 | RHOU (UniProt Q7L0Q8) | -0.059
22 | S100A6 (UniProt P06703) | 0.124
23 | SELENOK (UniProt Q9Y6D0) | -0.004
24 | RNF170 (UniProt Q96K19) | 0.02
25 | RYR1 (UniProt P21817) | -0.038
26 | SCNM1 (UniProt Q9BWG6) | 0.012
27 | ROBO2 isoform 3 (UniProt Q9HCK4) | 0.071
28 | RAD54L (UniProt Q92698) | -0.054
29 | RNPC3 (UniProt Q96LT9) | -0.02
30 | RNASEH2B, A0A1B0GUE7 | -0.061
31 | RDH11 (UniProt Q8TC12) | 0.088
32 | RBM45 (UniProt Q8IUH3) | 0.12

compound: CCN(CCCOc1ccc2c(Nc3cc(CC(=O)Nc4cccc(F)c4)[nH]n3)ncnc2c1)CCOP(=O)(O)O [barasertib]; test: as above
Procedure, shortened: as §1

Row | Target | log2 fold change
33 | RUFY2 isoform 1 (UniProt Q8WXA3) | -0.206
34 | RALGAPB isoform 3 (UniProt Q86X10) | -0.005
35 | SERAC1 (UniProt Q96JX3) | 0.142
36 | RNF17 (UniProt Q9BXT8) | 0.133
37 | RAD17 (UniProt O75943) | 0.131
38 | RFWD3 (UniProt Q6PCD5) | 0.004
39 | RNF24 isoform 2 (UniProt Q9Y225) | 0.122
40 | SELENOK (UniProt Q9Y6D0) | -0.022
41 | RNF170 (UniProt Q96K19) | 0.189
42 | RYR1 (UniProt P21817) | 0.041
43 | RAD54L (UniProt Q92698) | 0.012
44 | RLIM (UniProt Q9NVW2) | 0.065
45 | RECQL4 (UniProt O94761) | 0.1

compound: CC[C@@H]1C(=O)N(C)c2cnc(Nc3ccc(C(=O)NC4CCN(C)CC4)cc3OC)nc2N1C1CCCC1; test: as above
Procedure, shortened: as §1

Row | Target | log2 fold change
46 | RUFY2 isoform 1 (UniProt Q8WXA3) | 0.038
47 | SATB2 (UniProt Q9UPW6) | 0.023
48 | RALGAPB isoform 3 (UniProt Q86X10) | -0.076
49 | SEMA4G isoform 2 (UniProt Q9NTN9) | -0.059
50 | SERAC1 (UniProt Q96JX3) | 0.1
51 | RNF17 (UniProt Q9BXT8) | 0.099
52 | QSER1, A0A3B3IRW6 | -0.044
53 | RPS6KA5 (UniProt O75582) | 0.059
54 | RHOU (UniProt Q7L0Q8) | -0.122
55 | RNF2 (UniProt Q99496) | -0.03
56 | RAD17 (UniProt O75943) | 0.017
57 | RFWD3 (UniProt Q6PCD5) | -0.011
58 | S100A6 (UniProt P06703) | -0.027
59 | RYR1 (UniProt P21817) | 0.07
60 | SCNM1 (UniProt Q9BWG6) | 0.122
61 | RMI2 (UniProt Q96E14) | -0.109
62 | RECQL4 (UniProt O94761) | 0.054
63 | RDH11 (UniProt Q8TC12) | -0.115

compound: CC[C@@H]1C(=O)N(C)c2cnc(Nc3ccc(C(=O)N[C@H]4CC[C@H](N5CCN(CC6CC6)CC5)CC4)cc3OC)nc2N1C(C)C [volasertib]; test: as above
Procedure, shortened: as §1

Row | Target | log2 fold change
64 | RXRA (UniProt P19793) | 0.026
65 | SATB2 (UniProt Q9UPW6) | 0.007
66 | RNF17 (UniProt Q9BXT8) | 0.066
67 | QSER1, A0A3B3IRW6 | -0.028
68 | RPS6KA5 (UniProt O75582) | -0.182
69 | RHOU (UniProt Q7L0Q8) | 0.008
70 | S100A6 (UniProt P06703) | 0.048
71 | SELENOK (UniProt Q9Y6D0) | 0.062
72 | RNF170 (UniProt Q96K19) | -0.131
73 | RYR1 (UniProt P21817) | -0.049
74 | SCNM1 (UniProt Q9BWG6) | 0.372 (active)
75 | ROBO2 isoform 3 (UniProt Q9HCK4) | 0.045
76 | RAD54L (UniProt Q92698) | 0.015
77 | RNPC3 (UniProt Q96LT9) | 0.019
78 | RNASEH2B, A0A1B0GUE7 | -0.064
79 | RDH11 (UniProt Q8TC12) | -0.13
80 | RBM45 (UniProt Q8IUH3) | -0.207
